# From PubChem
# Pf growth 96h – P. falciparum growth inhibition at 96 hours. P. falciparum luciferase reporter growth, 96 h. Potency, µM (titrated, usually from 28.7 µM), for inactives: top-dose activity change, negative = inhibition, hits mostly inhibitors. 6.9% of 320,000 active. AID 504834; note: potency is the fitted concentration of half-maximal effect; % is set by controls: 0 for no effect and ±100 for the full control effect
#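 Erythrocytes infected with luciferase-expressing P. falciparum were dispensed at 2% hematocrit and 0.05% parasitemia (final), then incubated with compounds 96 hours at 37 C in 5% CO2. Luminescence after detection reagent addition reported growth.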
# AMA1 RON2 block – disrupts binding of P. falciparum AMA1 to RON2; AlphaScreen AMA1-biotinylated RON2 peptide binding; Potency, µM (titrated, usually from 58.2 µM), without a hit: top-dose activity change, negative = inhibition, actives largely listed as inhibitors; 0.2% of 360,000 active;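 note: potency is the fitted concentration of half-maximal effect; 0% = vehicle wells and -100% = peptide control; nearly all actives have a fitted effect of over 45% in size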
#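 AMA1 (3D7) with his tag at 25 nM final met compounds first, then biotinylated RON2 peptide at 25 nM; detection used donor plus acceptor beads, 10 µg/mL apiece, read by AlphaScreen after 30 min at room temperature.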
# Shiga inhibitor – blocks Shiga toxin action in Vero cells; Vero cells, Shiga toxin protein synthesis inhibition reporter; inhibition, % at 38.7 µM; 9.2% of 290,000 active; AID 2315; in the data active = inhibition mostly above about 28%, no sharp cut-off; inactive = mostly below about 43%; note: 0% is about no effect
# Cycloheximide cs – counter-screen for Shiga toxin inhibitors: cycloheximide protein synthesis inhibition; max response, %; cell reporter, cycloheximide protein synthesis inhibition counterscreen; AID 2314; 12% of 300,000 active; in the data active = max response mostly above about 13%, no sharp cut-off; inactive = mostly below about 14%; note: read at 38.3 µM for the half of the compounds with a filed dose; 0% is about no effect
# Pf growth 48h – P. falciparum growth inhibition at 48 hours (one generation); 5.9% of 310,000 active; Potency, µM (highest dose often 28.7 µM), for the others: at the top dose activity change, negative = inhibition, hits mostly inhibitors; AID 504832; P. falciparum luciferase growth in erythrocytes, 48 h; note: potency is the fitted concentration of half-maximal effect; % is set by controls: 0 for no effect and ±100 for the full control effect
#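 In quantitative HTS format, infected erythrocytes bearing luciferase-reporter parasites were treated for a single generation at 37 C. Luminescence after adding detection reagent served as the growth measure.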
# SARS PLpro yeast – blocks SARS-CoV papain-like protease in a yeast assay; S. cerevisiae expressing SARS-CoV PLpro, growth rescue; Potency, µM (top dose mostly 32.9 µM), without a hit: at the top dose activity, positive = growth rescue, usual class: activators; 0.19% of 330,000 active; calls by dose curve; note: potency is the fitted concentration of half-maximal effect; 0% is about no effect; nearly all actives have a fitted effect of over 55% in size
# * hit, by the source's call; i = inactive; ? = inconclusive; . = not tested or not shown. Shown are actives, neighbours in structure and some others; about 19% of the full set was active somewhere. Unless noted, calls come from the whole dose curve; as a rule, active = well fitted curve in the direction sought with a large enough effect; inconclusive = small, poorly fitted or top-dose-only effect, or another doubt; inactive = no such curve, though single readings can be large; an effect the other way counts as inactive or inconclusive.
SMILES,Pf growth 96h,AMA1 RON2 block,Shiga inhibitor,Cycloheximide cs,Pf growth 48h,SARS PLpro yeast
COC(=O)[C@H]1C[C@H](OC(=O)Nc2c(C)noc2C)[C@@]2(O)CN(S(=O)(=O)c3ccc(C)cc3)CC2[C@H]1C(=O)OC (stereo partly specified),.,-3%,.,.,.,.
O=C(COC(=O)CCNS(=O)(=O)c1ccccc1)NNC(=O)c1ccccc1,2%,17%,.,.,56%,-1%
CC(C)Oc1ccc(C(CCNCc2ccc(O)cc2)c2ccccc2)cc1 (stereo unspecified),1.2µM*,-2%,-9,-5,1.2µM*,-2%
CCOc1cccc(C(=O)Nc2ccc(N3CCCC3)cc2)c1,0%,-13%,48,17*,0%,1%
C=CCOC(=O)C1=C(C)NC(SCC(=O)Nc2nccs2)=C(C#N)C1c1cccs1 (stereo unspecified),4.1µM*,29%,-14,1,4.7µM*,-7%
CCCCN(C)c1c(C)nc2ccc(C(=O)NCc3cccs3)cn12,.,-1%,.,.,.,.
CCOC(=O)C1=NN(C(=O)c2ccc(OC)cc2)C(O)(c2ccc(Cl)cc2)C1 (stereo unspecified),17%,62%,19,-1,-8%,?
CCOC(=O)CNC(=O)CSc1nnc(NC(=O)c2ccccc2Cl)s1,34%,-9%,59*,29*,6%,-1%
COc1cc(C2CC(=O)Oc3cc(C)c(Br)c(C)c32)cc(OC)c1OC (stereo unspecified),.,-19%,i,-4,.,-40%
O=C(/C=C/c1cccc([N+](=O)[O-])c1)NCCSc1ccccc1,10µM*,-3%,15,17*,?,-30%
CCn1ncc([N+](=O)[O-])c1C(=O)NC1CCCCC1,47%,13%,21,9,21%,0%
CCN(CC)CCNC(=O)c1ccc(NC(=O)c2ccccc2-c2ccc(C(F)(F)F)cc2)cc1,9.3µM*,56%,-3,-8,13µM*,-3%
Fc1cccc(CSc2ccc3nnc(-c4ccccn4)n3n2)c1,1.9µM*,?,-3,-7,?,0%
CC(C)Oc1ccc(/C=N/NC(=O)C(CSCc2ccccc2)NC(=O)c2ccc([N+](=O)[O-])cc2)cc1 (stereo unspecified),?,5%,2,0,12µM*,-8%
Cc1cccc(-c2nc(CS(=O)CC(=O)NCCc3ccc(Cl)cc3)c(C)o2)c1 (stereo unspecified),21%,5%,7,-6,14%,3%
Cc1ccc(NC2CCCN(C(=O)c3ccc4[nH]ccc4c3)C2)cc1C (stereo unspecified),13µM*,-1%,-11,-1,?,2%
O=C(Nc1ccccc1)C1=C[C@@H](c2ccc(C(F)(F)F)cc2)C[C@@H](OCc2ccc(CO)cc2)O1,?,0%,17,9,?,-1%
CCn1nnc(NC(=O)c2cc3ccccc3o2)n1,.,6%,81*,30*,139%,-9%
CCn1c(SCC(=O)OC)nnc1-c1ccccc1,-2%,1%,-4,-3,4%,0%
CCN1CCN(C(=O)c2ccc(COc3cccc(Cl)c3)o2)CC1,-10%,-3%,-3,-1,25%,-3%
CCc1c(C)nc2cc(-c3cccc(Br)c3)[nH]n2c1=O,0%,4%,80*,38*,?,0%
COc1ccc(NC(=O)CC2C(=O)N(c3cccc(C)c3)C(=O)N2C2CCCCC2)cc1 (stereo unspecified),-5%,-8%,-13,1,-17%,-6%
COc1ccc(NC(=O)C2CCCO2)cc1OC (stereo unspecified),-7%,-3%,-8,-2,.,5%
O=C(CN(C(=O)CCC(=O)Nc1nccs1)c1ccccc1F)NCc1ccccc1,-2%,1%,-6,-1,-8%,0%
CC1CCC(NC(=O)c2ccc3nc[nH]c3c2)CC1 (stereo unspecified),56%,-10%,47*,41*,42%,-6%
SMILES,Pf growth 96h,AMA1 RON2 block,Shiga inhibitor,Cycloheximide cs,Pf growth 48h,SARS PLpro yeast
Cc1cccc(C(=O)NC(=S)NNC(=O)c2ccccc2Cl)c1,5%,47%,-1,1,-4%,-42%
COc1ccc(C2C(C(C)=O)=C(C)N=c3s/c(=C\c4cc(C)n(C)c4C)c(=O)n32)c(OC)c1 (stereo unspecified),8.3µM*,-26%,15,-3,9.3µM*,2%
O=C(CSc1nc2cc(Cl)ccc2o1)N1CCOCC1,-6%,-7%,6,8,27%,-14%
CC(/C=N/NC(=O)c1cccnc1)=C\c1ccccc1,29%,-2%,84*,49*,163%,2%
CCc1nnc(NC(=O)c2cc(S(=O)(=O)N3CCN(c4ccccc4)CC3)ccc2Cl)s1,6%,2%,28,6,-2%,7%
Cc1nc2cc3sc(C)nc3cc2s1,?,6%,73*,33*,62%,-4%
CNC(C)C#Cc1ccc2oc3cc(C)c(C)cc3c(=O)c2c1 (stereo unspecified),.,28%,.,.,.,.
COC(=O)c1ccc(CSc2ccccc2NC(=S)Nc2cccc(SC)c2)o1,.,114%,.,.,.,.
FC(F)(F)c1nnc2c(Sc3ccc(Cl)cc3)nc3ccccc3n12,14%,14%,26,-7,?,1%
O=C(CSc1nnc(NC(=O)c2ccccc2Cl)s1)NC1CC1,?,6%,61*,39*,95%,-4%
C(=C\c1nc(-c2cccnc2)no1)/c1ccccc1,29%,22%,13,8,-13%,1%
COc1ccc(C2/C=C\CN([S+](=O)([O-])c3ccc4ccccc4c3)C(C)C(=O)N2Cc2ccc(F)cc2)cc1 (stereo unspecified),.,.,149*,84,.,.
CCc1ccc(C(=O)Nc2nnn(CC)n2)cc1,82%,-8%,13,11*,59%,-11%
CCN(CC)c1ccc(NC(=O)c2ccccc2OCC(=O)OC)cc1,-26%,-21%,18,17,-1%,-2%
CCCN1/C(=C2/SC(=S)N(CC)C2=O)C=Cc2ccccc21,?,3.2µM*,5,-5,.,27%
Clc1ccc(C2=NNC(=NCC3CCCO3)SC2)cc1 (stereo unspecified),?,28%,160*,60*,104%,-8%
CC1CC(C)CN(C(=O)CSc2nnc(-c3ccc(Cl)cc3)o2)C1 (stereo unspecified),9%,18%,-11,-2,.,-8%
Cc1cc(C)c(CN2CCN(C(=O)Cn3cnc4c(OCc5ccccc5)ncnc43)CC2)c(C)c1,.,-2%,.,.,.,-12%
CC(C)(C)C(=O)Nc1ccc(C(=O)NNC(=O)c2ccccc2)cc1,13µM*,1%,78*,31*,46%,-9%
COc1ccc2[nH]c(=O)c(CNc3cccc(C)c3)cc2c1,?,-11%,37,29*,?,6%
Cc1ccc(O)c(-c2cc(-c3ccc(F)cc3)no2)c1,?,-2%,122*,37*,10µM*,-3%
CSCCOC(=O)C1=C(C)Nc2ccc(C)cc2S1,?,18%,7,14*,.,-4%
CCN(CC)c1ccc2cc(-c3nc4ccccc4[nH]3)c(=O)oc2c1,214%,88%,81*,49*,134%,-2%
CCN1C(=O)NC(=O)/C(=C\c2cn(CC(=O)N3CCCCC3C)c3ccccc23)C1=O (stereo unspecified),6.6µM*,16%,-10,-1,-9%,12%
